What is called AC50 is the midpoint of the concentration-response curve, whichever way the signal moves.

Active and inactive are the calls of the source. How the source made its calls: active means hit-call score of the fitted dose curve at least 0.9, where 1 is the maximum; inactive means score below 0.9.

The nature of this test: ATG_TA_CIS: Attagene CIS-FACTORIAL HepG2 Assay for human TA Basal Promoter (AID 2282964). As to conditions: HepG2 Attagene CIS-factorial TA basal promoter reporter; actives raise or lower the signal. As for the experimental part:
ATG_CIS is a cell-based, multiplexed-readout assay that uses HepG2, a human liver cell line, with measurements taken at 24 hours after chemical dosing in a 24-well plate.ATG_TA_CIS is one of 52 assay component(s) measured or calculated from the ATG_CIS assay. It is designed to make measurements of mRNA induction, a form of inducible reporter, as detected with fluorescence intensity signals by Reverse transcription polymerase chain reaction (RT-PCR) and Capillary electrophoresis technology.Data from the assay component ATG_TA_CIS was analyzed into 1 assay endpoint. This assay endpoint, ATG_TA_CIS, was analyzed with bidirectional fitting relative to DMSO as the negative control and baseline of activity. Using a type of inducible reporter, measures of mRNA for gain or loss-of-signal activity can be used to understand the background control at the transcription factor-level as they relate to the gene . Furthermore, this assay endpoint can be referred to as a secondary readout, because this assay has produced multiple assay endpoints where this one serves a background control function. To generalize the intended target to other relatable targets, this assay endpoint is annotated to the background measurement intended target family, where the subfamily is internal marker.
Human liver HepG2 cells are transiently transfected with multiple reporter transcription units (MRTUs) in 6-well plates using FuGene 6 reagent (Roche; 3 ml FuGene/1 mg DNA). The MRTU constructs are regulated by a cis-regulating element (promoter). […] A major difference between the CIS and TRANS system is that in CIS activities of endogenous TFs are measured, whereas the TRANS assay evaluates changes in activities of exogenous, chimeric NR-Gal4 proteins. […] At the end of 24 hour incubation, total RNA was isolated using TriZol reagent (Invitrogen). The isolated RNA is then reverse-transcribed using oligo(dT) primer and Mo-MLV reverse transcriptase (Invitrogen) with DNAse I (Ambion) treatment for 30 min. The one-tenth of the produced cDNA was amplified by PCR using Taq DNA polymerase (Invitrogen) and two reporter sequence-specific primers. The PCR products were fluorescently labeled by primer extension with 6-arboxyfluorescein (6-FAM) 5'-labeled reporter sequence-specific primer (2 min at 95 C, 20 s at 68 C and 10 min at 72 C) and these products were digested with 5U of HpaI (New England Biolabs) for 2h at 37 C. The fragments were purified using Qiaquick PCR columns (Qiagen), analyzed on an ABI 3130xL genetic analyzer (Applied Biosystems) with peak positions identified by using a set of X-rhodamine (ROX)-labeled MapMarker1000 molecular weight standards (BioVentures). The raw capillary electrophoresis data was processed using Attagraph software (Attagene).
With `CCCCCCOC(=O)CC(CC(=O)OCCCCCC)(OC(=O)CCC)C(=O)OCCCCCC`, the call was inactive.

`Cc1cccc(O)c1C`: the result was inactive.

Regarding `CC[C@H](C)C(=O)O[C@H]1C[C@H](O)C=C2C=C[C@H](C)[C@H](CC[C@@H](O)C[C@@H](O)CC(=O)O)[C@H]21`, the compound was classed as inactive.

As for `O=C1CN(N=Cc2ccc([N+](=O)[O-])o2)C(=O)N1`, the call was inactive.

Take `NC(N)=O`: the compound was classed as inactive.

With `O=C(NO)C1(NS(=O)(=O)c2ccc(Oc3ccc(F)cc3)cc2)CCOCC1`, the result was inactive.

Turning to `CC(C)CCCCCCOC(=O)C1CCCCC1C(=O)OCCCCCCC(C)C` (stereo not given), the compound was classed as inactive.

Turning to `C[C@@H](Oc1ccc(CNC(=O)c2cccnc2Oc2ccc3c(c2)OCO3)c(F)c1)C(=O)O`, the compound was classed as inactive.

For `O=C(O)[C@H](O)[C@@H](O)C(=O)O`, the result was inactive.

As to `CCCCCOC(C)=O`, the compound was called inactive.

Regarding `NC(=O)NN=Cc1ccc([N+](=O)[O-])o1`, the compound was called inactive.

For the compound `O=S1(=O)CCCO1`, the compound was called inactive.

Turning to `OCCOCCOCCO`, the outcome was inactive.

Take `CCCCCCCCN(C)C`: the compound was classed as inactive.

As for `Cc1nccn1-c1ccc(Sc2cccc(C3(C(N)=O)CCOCC3)c2)cc1`, the outcome was inactive.

`OC[C@H]1O[C@@](CO)(O[C@H]2O[C@H](CO)[C@@H](O)[C@H](O)[C@H]2O)[C@@H](O)[C@@H]1O`: the outcome was inactive.

On to `Cc1nc(-c2ccccn2)ncc1C(=O)Nn1cc(C)c2cc(F)ccc21`, for which the compound was classed as inactive.

As for `O=S(=O)(O)c1ccc(N=Nc2c(O)ccc3cc(S(=O)(=O)O)ccc23)cc1`, the result was inactive.

With `NC(=O)N1c2ccccc2C=Cc2ccccc21`, the result was inactive.

For the compound `CCN(CC)C(=S)SSC(=S)N(CC)CC`, the compound was called inactive.

Turning to `O=C(O)c1cccc(C[C@@H]2COc3ccc(OCc4nc5cc(F)ccc5s4)cc3[C@@H]2O)c1`, the call was inactive.

Turning to `CCOc1ccc2[nH]cc(C(=O)NCc3ccccc3)c(=O)c2n1`, the compound was called inactive.

Turning to `C=CCc1cc(S(=O)(=O)c2ccc(O)c(CC=C)c2)ccc1O`, the AC50 was 33.4 µM (active).

Consider `c1ccc2c(c1)-c1cccc3c1c-2cc1ccccc13`, for which the call was inactive.

On to `CCCCCCCCCCCCCCCCOS(=O)(=O)O`, for which the compound was called inactive.

`CC1(C)C(=O)N(Cl)C(=O)N1Cl`: the result was inactive.

On to `CCCc1ccccc1`, for which the compound was classed as inactive.

On to `c1ccc(C(O[C@@H]2CCCN(CCc3ccc4c(c3)OCO4)C2)c2ccccc2)cc1`, for which the AC50 is 55.3 µM (active).

`FC(F)=C(F)C(F)(F)C(F)(F)C(F)(F)C(F)(F)C(F)(F)C(F)(F)F`: the result was inactive.

With `NC(=O)N(O)[C@@H]1COc2cc(OCc3ccccc3)ccc21`, the compound was classed as inactive.

In the case of `OC(O)(C(F)C(O)(O)C(F)(F)F)C(F)(F)F`, the result was inactive.

`CCCCCCCC1CCC(=O)O1` (stereo not given): the compound was classed as inactive.

Take `CCc1cccc(CC)c1N`: the result was inactive.

Take `C=CN1CCCC1=O`: the call was inactive.

Turning to `O=C(Cl)C(F)(F)C(F)(F)C(F)(F)C(=O)Cl`, the compound was called inactive.

On to `CCCOc1ccc(S(=O)(=O)N2CCN(CC)CC2)cc1-c1nc2c(CC)n(Cc3ccccn3)nc2c(=O)[nH]1`, for which the compound was called inactive.

Take `CCn1nc(C)c2c1C(=O)NCC(c1ccc(O)cc1)=N2`: the compound was called inactive.

Turning to `O=C(O)CO`, the compound was called inactive.

On to `Cn1cc[nH]c1=S`, for which the result was inactive.

In the case of `FC(F)(F)COC(OCC(F)(F)F)OCC(F)(F)F`, the result was inactive.

For the origin of these results see PubChem BioAssay (EPA / NIEHS).
